For one experiment, the target named is XAGE3. Put plainly: pooled miR-30 sensor sort-seq; sequence = guide strand. The note with it: shRNA.
On to TCTCCTGACCAGGTGCAGGATC, for which the sensor-assay potency score (higher = more potent) is -0.873.
On to TTTCAGTTGGTGGTTCCTCTTG, for which the sensor-assay potency score (higher = more potent) is -0.62.
Still for that read-out and setting: then TTGAGTCTCAGCTGCACCCTGA, with -0.3; and TTCCTCTTGCTGAGGCTCCTCA, with -0.958.
Same read-out and setting: then TGCACCCTGATCTTCTTCTCTC, with -0.916.
The same measure, in the same setting: then TCTTCTTCTCTCTCCTGACCAG, with -1.02; and TTCTTCTCTCTCCTGACCAGGT, with -0.766.
TTTAAGTCAAATATCTTAGATA returned a sensor-assay potency score (higher = more potent) of -0.923.
Same read-out and setting: for TCTCTCTCCTGACCAGGTGCAG the value was -1.38.
Still for that read-out and setting: for TGGCATTTTAAATTGTTCTGAT the value was -0.221; for TGGTACACTTCTCCTCGGCCTA, -1.1.

Another experiment has as its target XAGE5. The description is as above. Conditions: shRNA.
In the case of TTGGTGGTTCTTCTTGTTGAGG, the sensor-assay potency score (higher = more potent) was -1.63.
TTAGGCACTTGAATCTCAGCTG showed a sensor-assay potency score (higher = more potent) of 0.649.
Same read-out and setting: for CAAGTCGTAAACATCGTCTTGG the value was -0.817; for TAGGCACTTGAATCTCAGCTGC, -0.239.
TTCAGTTGGTGGTTCTTCTTGT gave a sensor-assay potency score (higher = more potent) of 0.414.
In turn, TGAGCAAGTCGTAAACATCGTC registered a sensor-assay potency score (higher = more potent) of -0.511.
On the same count and under the same terms, for TTCTTCTTGTTGAGGCTCTGGC the value was -0.323; for TTTTAAATTGCTCTGATTTTGG, -0.858; for TCATCTTCTCTCTTCTGACCAG, -0.307.
Same read-out and setting: for TTTCAGTTGGTGGTTCTTCTTG the value was -0.699.
Same read-out and setting: for AAGTCGTAAACATCGTCTTGGT the value was -0.56; for TATCTCCGCATTCATCCCCAGT, -1.35.

A further experiment addresses XCL2. The description is as above. The note with it: shRNA.
CTTGATTCTGCTAACTGGCAGT yielded a sensor-assay potency score (higher = more potent) of -1.63.
The same measure, in the same setting: then TTGATTCTGCTAACTGGCAGTC, with -0.401.
Same read-out and setting: then TTCTGCTAACTGGCAGTCGCTG, with -1.02.
On the same count and under the same terms, then TCTGCTAACTGGCAGTCGCTGG, with -0.99.
TATGTGAGACTTCACTCCCTAC returned a sensor-assay potency score (higher = more potent) of -0.968.
Still for that read-out and setting: for TAAAAGGTGAGTATAATCTCAG the value was -0.178; for TCTTGATTCTGCTAACTGGCAG, -0.712.
Same read-out and setting: for ATAATCTCAGTCCATGAGGGTG the value was -1.29; for CTATGTGAGACTTCACTCCCTA, -0.487; for TCACACAGGTCCTCCTATGTGA, -0.506.
The same measure, in the same setting: for TATAATCTCAGTCCATGAGGGT the value was -0.365; for TGCTAACTGGCAGTCGCTGGGT, -0.761.

Another experiment concerns the target XKR5. The description is as above. The note with it: shRNA.
TAGTGTCTCACATTGAATGGAA gave a sensor-assay potency score (higher = more potent) of -0.0169.
Consider TTCTCTAATAAATATAGTGTAT, for which the sensor-assay potency score (higher = more potent) is -1.07.
On the same count and under the same terms, for TAAATTACCAGTGAGACACTGC the value was 0.68; for TTGTAGAACAGAACCAGACTCA, 0.203.
On the same count and under the same terms, for TATCTGTGAAGTCTGAGGCTAG the value was 0.0293.

The values above are taken from the OligoGym collection.
Note: reference of the scale not given here.
